Test results as given in PubChem BioAssay.
“And” between values parts separate entries of the source, which are not always exact repeats. Equal entries are not always repeated.

Test: viability loss with induced miR-34 in A549 – imaging, A549 dox-inducible miR-34, nuclei and caspase counts, primary screen (AID 1347080); further: test concentration not given here
Conditions: A549 miR-34 inducible, Hoechst nuclei count, 48 h; measured here: relative caspase fold change +Dox/-Dox
For `O=C(O)c1ccc(-n2nc(-c3ccccc3O)nc2-c2ccccc2O)cc1`, the fold change was 1.1.
For `COc1ccc(-c2ccc3cc(C(=O)O)ccc3c2)cc1C12CC3CC(CC(C3)C1)C2`, the fold change was 0.775 and 0.908.
For `COCCCN1CCC(NC(=O)c2cc(Cl)c(N)c3c2OCC3)CC1`, the fold change was 0.687 and 0.593.
Compound `CCOC(=O)c1c(C)n(C)c2ccc(O)cc12` has a fold change of 0.841.
For `NCCCC(N)(C(=O)O)C(F)F` (stereo not given), the fold change was 0.834.
Compound `CN1CCCN=C1/C=C/c1cccs1` has a fold change of 1.06.
For `Cc1ccc(C(=O)c2cc(O)c(O)c([N+](=O)[O-])c2)cc1`, the fold change was 0.594 and 0.464.
With `Cc1nnc(C(=O)NC(C)(C)c2nc(C(=O)NCc3ccc(F)cc3)c(O)c(=O)n2C)o1` the fold change was 1.04.
With `Cc1ccccc1C(=O)Nc1ccc(C(=O)N2CCCC(O)c3cc(Cl)ccc32)c(C)c1` (stereo not given) the fold change was 0.412 and 0.955.
In the case of `COc1ccc2cccc(CCNC(C)=O)c2c1`, the fold change is reported as 0.381 and 0.908 and 0.855.
With `Cc1cc2c(cc1CC(=O)c1sccc1S(=O)(=O)Nc1onc(C)c1Cl)OCO2` the fold change was 0.772.
`CCC1=C[C@@H]2CN(C1)Cc1c([nH]c3ccccc13)[C@@](C(=O)OC)(c1cc3c(cc1OC)N(C)[C@H]1[C@@](O)(C(=O)OC)[C@H](OC(C)=O)[C@]4(CC)C=CCN5CC[C@]31[C@@H]54)C2` gave a fold change of 1.02.
With `CC1(C)CCC(C)(C)c2cc(NC(=O)c3ccc(C(=O)O)cc3)ccc21` the fold change was 0.365.
For `Cc1ccc(Nc2nccc(N(C)c3ccc4c(C)n(C)nc4c3)n2)cc1S(N)(=O)=O`, the fold change was 1.31 and 0.946.
Compound `CCOC(=O)c1ccc(C#Cc2ccc3c(c2)C(C)(C)CCS3)nc1` has a fold change of 0.957.
For `O=P(O)(O)C(O)(Cn1ccnc1)P(=O)(O)O`, the fold change was 1.6.
In the case of `O=c1cc(O)c(Cl)c[nH]1`, the fold change is reported as 1.21.
In the case of `CC(C)(C)C(=O)Oc1ccc(S(=O)(=O)Nc2ccccc2C(=O)NCC(=O)O)cc1`, the fold change is reported as 1.11.
`N[C@@H](Cc1c[nH]c2ccc(O)cc12)C(=O)O` showed a fold change of 0.787.
`CCCCN(CCCC)CC(O)c1cc(Cl)cc2c1-c1ccc(Cl)cc1/C2=C/c1ccc(Cl)cc1` (stereo not given) showed a fold change of 2.5.
In the case of `N=C(N)c1ccc2cc(OC(=O)c3ccc(N=C(N)N)cc3)ccc2c1`, the fold change is reported as 1.3 and 0.971.
With `c1cnc2cc3c(cc2n1)C1CNCC3C1` the fold change was 1.76.
In the case of `CC(C(=O)O)c1ccc2c(c1)CC(=O)c1ccccc1S2` (stereo not given), the fold change is reported as 0.594.
With `CN(C)C(=O)COC(=O)Cc1ccc(OC(=O)c2ccc(N=C(N)N)cc2)cc1` the fold change was 0.433.
In the case of `CCCCc1oc2ccc(NS(C)(=O)=O)cc2c1C(=O)c1ccc(OCCCN(CCCC)CCCC)cc1`, the fold change is reported as 0.545 and 1.08.

Same assay, conditions: A549 miR-34 inducible, Hoechst nuclei count, 48 h; measured here: total cells with miR-34 induction; stronger effect = lower value
Work on `O=C(O)c1ccc(-n2nc(-c3ccccc3O)nc2-c2ccccc2O)cc1` yielded a cell count of 4300.
In the case of `COc1ccc(-c2ccc3cc(C(=O)O)ccc3c2)cc1C12CC3CC(CC(C3)C1)C2`, the cell count is reported as 1330 and 1240.
For `COCCCN1CCC(NC(=O)c2cc(Cl)c(N)c3c2OCC3)CC1`, the cell count was 8080 and 7810.
`CCOC(=O)c1c(C)n(C)c2ccc(O)cc12` showed a cell count of 7760.
In the case of `NCCCC(N)(C(=O)O)C(F)F` (stereo not given), the cell count is reported as 8420.
Work on `CN1CCCN=C1/C=C/c1cccs1` yielded a cell count of 9190.
For `Cc1ccc(C(=O)c2cc(O)c(O)c([N+](=O)[O-])c2)cc1`, the cell count was 8860 and 9320.
Compound `Cc1nnc(C(=O)NC(C)(C)c2nc(C(=O)NCc3ccc(F)cc3)c(O)c(=O)n2C)o1` has a cell count of 7710.
For `Cc1ccccc1C(=O)Nc1ccc(C(=O)N2CCCC(O)c3cc(Cl)ccc32)c(C)c1` (stereo not given), the cell count was 8090 and 8960.
With `COc1ccc2cccc(CCNC(C)=O)c2c1` the cell count was 8590 and 5820 and 7020.
Work on `Cc1cc2c(cc1CC(=O)c1sccc1S(=O)(=O)Nc1onc(C)c1Cl)OCO2` yielded a cell count of 7800.
With `CCC1=C[C@@H]2CN(C1)Cc1c([nH]c3ccccc13)[C@@](C(=O)OC)(c1cc3c(cc1OC)N(C)[C@H]1[C@@](O)(C(=O)OC)[C@H](OC(C)=O)[C@]4(CC)C=CCN5CC[C@]31[C@@H]54)C2` the cell count was 1860.
Work on `CC1(C)CCC(C)(C)c2cc(NC(=O)c3ccc(C(=O)O)cc3)ccc21` yielded a cell count of 8210.
For `Cc1ccc(Nc2nccc(N(C)c3ccc4c(C)n(C)nc4c3)n2)cc1S(N)(=O)=O`, the cell count was 4740 and 6080.
In the case of `CCOC(=O)c1ccc(C#Cc2ccc3c(c2)C(C)(C)CCS3)nc1`, the cell count is reported as 7750.
For `O=P(O)(O)C(O)(Cn1ccnc1)P(=O)(O)O`, the cell count was 9230.
Compound `O=c1cc(O)c(Cl)c[nH]1` has a cell count of 8010.
For `CC(C)(C)C(=O)Oc1ccc(S(=O)(=O)Nc2ccccc2C(=O)NCC(=O)O)cc1`, the cell count was 10600.
`N[C@@H](Cc1c[nH]c2ccc(O)cc12)C(=O)O` gave a cell count of 10300.
In the case of `CCCCN(CCCC)CC(O)c1cc(Cl)cc2c1-c1ccc(Cl)cc1/C2=C/c1ccc(Cl)cc1` (stereo not given), the cell count is reported as 8950.
With `N=C(N)c1ccc2cc(OC(=O)c3ccc(N=C(N)N)cc3)ccc2c1` the cell count was 3730 and 5820.
`c1cnc2cc3c(cc2n1)C1CNCC3C1` gave a cell count of 11200.
With `CC(C(=O)O)c1ccc2c(c1)CC(=O)c1ccccc1S2` (stereo not given) the cell count was 9750.
Work on `CN(C)C(=O)COC(=O)Cc1ccc(OC(=O)c2ccc(N=C(N)N)cc2)cc1` yielded a cell count of 8560.
With `CCCCc1oc2ccc(NS(C)(=O)=O)cc2c1C(=O)c1ccc(OCCCN(CCCC)CCCC)cc1` the cell count was 1680 and 3440.

Same assay, conditions: A549 miR-34 inducible, Hoechst nuclei count, 48 h; measured here: total cells without miR-34 induction
For `O=C(O)c1ccc(-n2nc(-c3ccccc3O)nc2-c2ccccc2O)cc1`, the cell count was 4600.
In the case of `COc1ccc(-c2ccc3cc(C(=O)O)ccc3c2)cc1C12CC3CC(CC(C3)C1)C2`, the cell count is reported as 1230 and 1070.
For `COCCCN1CCC(NC(=O)c2cc(Cl)c(N)c3c2OCC3)CC1`, the cell count was 8300 and 5970.
Compound `CCOC(=O)c1c(C)n(C)c2ccc(O)cc12` has a cell count of 8760.
In the case of `NCCCC(N)(C(=O)O)C(F)F` (stereo not given), the cell count is reported as 7470.
`CN1CCCN=C1/C=C/c1cccs1` gave a cell count of 9990.
For `Cc1ccc(C(=O)c2cc(O)c(O)c([N+](=O)[O-])c2)cc1`, the cell count was 8990 and 11100.
Compound `Cc1nnc(C(=O)NC(C)(C)c2nc(C(=O)NCc3ccc(F)cc3)c(O)c(=O)n2C)o1` has a cell count of 8560.
In the case of `Cc1ccccc1C(=O)Nc1ccc(C(=O)N2CCCC(O)c3cc(Cl)ccc32)c(C)c1` (stereo not given), the cell count is reported as 9700 and 10500.
In the case of `COc1ccc2cccc(CCNC(C)=O)c2c1`, the cell count is reported as 9510 and 5930 and 7430.
With `Cc1cc2c(cc1CC(=O)c1sccc1S(=O)(=O)Nc1onc(C)c1Cl)OCO2` the cell count was 8950.
With `CCC1=C[C@@H]2CN(C1)Cc1c([nH]c3ccccc13)[C@@](C(=O)OC)(c1cc3c(cc1OC)N(C)[C@H]1[C@@](O)(C(=O)OC)[C@H](OC(C)=O)[C@]4(CC)C=CCN5CC[C@]31[C@@H]54)C2` the cell count was 2030.
Compound `CC1(C)CCC(C)(C)c2cc(NC(=O)c3ccc(C(=O)O)cc3)ccc21` has a cell count of 9110.
For `Cc1ccc(Nc2nccc(N(C)c3ccc4c(C)n(C)nc4c3)n2)cc1S(N)(=O)=O`, the cell count was 5260 and 7730.
With `CCOC(=O)c1ccc(C#Cc2ccc3c(c2)C(C)(C)CCS3)nc1` the cell count was 8970.
For `O=P(O)(O)C(O)(Cn1ccnc1)P(=O)(O)O`, the cell count was 10900.
With `O=c1cc(O)c(Cl)c[nH]1` the cell count was 8380.
Work on `CC(C)(C)C(=O)Oc1ccc(S(=O)(=O)Nc2ccccc2C(=O)NCC(=O)O)cc1` yielded a cell count of 9900.
In the case of `N[C@@H](Cc1c[nH]c2ccc(O)cc12)C(=O)O`, the cell count is reported as 9860.
In the case of `CCCCN(CCCC)CC(O)c1cc(Cl)cc2c1-c1ccc(Cl)cc1/C2=C/c1ccc(Cl)cc1` (stereo not given), the cell count is reported as 8560.
With `N=C(N)c1ccc2cc(OC(=O)c3ccc(N=C(N)N)cc3)ccc2c1` the cell count was 3670 and 6340.
For `c1cnc2cc3c(cc2n1)C1CNCC3C1`, the cell count was 10600.
For `CC(C(=O)O)c1ccc2c(c1)CC(=O)c1ccccc1S2` (stereo not given), the cell count was 10800.
`CN(C)C(=O)COC(=O)Cc1ccc(OC(=O)c2ccc(N=C(N)N)cc2)cc1` gave a cell count of 8730.
For `CCCCc1oc2ccc(NS(C)(=O)=O)cc2c1C(=O)c1ccc(OCCCN(CCCC)CCCC)cc1`, the cell count was 1290 and 3970.
